SW480 rereplic: inducers of DNA re-replication in SW480 colon cancer cells | 340,000 tested, 1.8% active | AID 624297 | SW480 DNA re-replication, Hoechst DNA content imaging, 48 h | Potency, µM (top dose mostly 46.1 µM), most hits filed as activators; further: nearly all actives have a fitted effect of over 55% in size
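250 cells/well; 23 nL cpd via pin tool; 48 hr, 37 C, 5% CO2; Hoechst 40 min; imager read of total nuclear intensity, ex 405/em 500-530 nm.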
uPA surface inh: inhibitors of cell surface uPA generation; Potency, µM (series often up to 38.3 µM), most hits filed as inhibitors; cell surface uPA generation assay, qHTS; 330,000 tested, 0.31% active; active means well fitted inhibition curve with a large enough effect; inconclusive means small, poorly fitted or top-dose-only effect; inactive means no such curve, though single readings can be large or run the other way; tested in mouse RAW 264.7 cells; further: nearly all actives have a fitted effect of over 55% in size
Giardia killer: kills Giardia lamblia. Giardia lamblia trophozoite viability. activity change, % at 7.66 µM, hits read low. 340,000 tested, 0.15% active; in the data active means activity change below about -80%; inconclusive means between about -30% and that limit;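 further: parasites exposed to compound for two days anaerobically before the ATP read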
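Luminescent ATP signal served as the viability read-out, measured 15-30 min after adding ATP detection reagent to trophozoites that had been incubated with compounds for 48 hrs at 37 deg C anaerobically at 100 cells/well.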
MCF10A rerep: DNA re-replication induction in MCF 10a cells; MCF 10A DNA re-replication, Hoechst nuclear intensity, 48 h; 350,000 tested, 2.9% active; Potency, µM (titrated, usually from 46.1 µM), most hits filed as activators; further: nearly all actives have a fitted effect of over 50% in size
A number is an active result; - = inactive; ? = inconclusive; . = no result given; ! = a repeat was not active; [ ] = another dose, or the depositor's remark. Sampled rows, rich in hits. Any-hit rate of the full collection: about 4.3%. Unless noted, the call rests on the fitted dose curve; in most records, active means well fitted activation curve with a large enough effect; inconclusive means small, poorly fitted or top-dose-only effect; inactive means no such curve, though single readings can be large or run the other way.

SMILES	SW480 rereplic	uPA surface inh	Giardia killer	MCF10A rerep
COCCn1c(C)cc(C(=O)CN2C(=O)NC3(CCCCCCC3)C2=O)c1C	?	-	-	11.6µM
O=C1NC(Cc2c[nH]c3ccccc23)C(=O)N1CCOc1ccc(F)cc1 (centres undefined)	-	-	-	-
CCn1cc(CN2CCc3c([nH]c4ccccc34)C2c2cccc(OC)c2)c(C)n1 (centres undefined)	-	-	-	-
C[C@H](O)[C@@H]1C(=O)N2C(C(=O)O)=C(SCCN=CN)C[C@@H]12	-	.	.	-
C/C(=N\N1C(=O)c2ccccc2NC1c1ccco1)c1ccccc1O (centres undefined)	?	7.94µM	-	4.11µM
O=C(N/N=C/c1ccc(O)cc1O)C(=O)N/N=C/c1ccc(O)cc1O	12µM	-	-	-
CC(C)(C)NC(=O)C(OC(=O)Cn1nnc(-c2ccc(F)cc2)n1)c1ccncc1 (centres undefined)	-	-	-	21µM
CCN1CCN(C(=O)/C=C/c2ccc(C(C)C)cc2)CC1	-	-	-	?
COc1ccc(-c2cc(C(F)(F)F)n3ncc(C(=O)NCc4ccco4)c3n2)cc1	-	-	-	?
CCN(C[C@H]1N[C@@](CC)(C(=O)OC)[C@H]2C(=O)N(C)C(=O)[C@@H]12)C(=O)C1CCCCC1	?	-	-	-
O=C1N=c2ccccc2=C1c1sc(=S)n(Cc2ccccc2Cl)c1O	16µM	-	-	-
CC(C)c1c(C(=O)Nc2ccccc2)c(-c2ccccc2)c(-c2ccc(F)cc2)n1CC[C@@H](O)C[C@@H](O)CC(=O)O	?	.	.	-
O=C(NCc1ccccc1)C(=O)NCC1COc2ccccc2O1 (centres undefined)	?	-	-	12µM
O=C(Nc1nnc(Cc2ccccc2)s1)C1CCN(C(=O)c2cccs2)CC1	.	.	-	.
Cc1ccc(N=C2NC(=O)/C(=C/c3cccn3C)S2)c(C)c1	-	-	-	-
O=C(O)c1ccc(/C=C2/SC(=S)N(Cc3ccccc3)C2=O)cc1	-	-	-	-
COc1ccc2nc(C)cc(NCCN3CCOCC3)c2c1	-	-	-	-
Clc1ccc2oc(-c3cccnc3NCc3ccccc3)nc2c1	?	-	-	16µM
COc1ccc(/C=C2/CCCC(CN(C)C)C2=O)cc1 (centres undefined)	9.2µM	-	-	2.9µM
CC(NC(=O)c1ccc([N+](=O)[O-])o1)C12CC3CC(CC(C3)C1)C2 (centres undefined)	?	-	-87	?
CCN(CC)C(=O)c1sc2nc(-c3cccs3)cc(-c3cccs3)c2c1N	-	-	-	?
CCCCn1c(N)c(N(CC)C(=O)c2cccs2)c(=O)[nH]c1=O	-	-	-	-
C#C[C@]1(O)CC[C@H]2[C@@H]3CCc4cc(OC5CCCC5)ccc4[C@H]3CC[C@@]21C	?	-	-	13µM!
COP1(=O)CC(O)C(O)C(COCc2ccccc2)O1 (centres undefined)	.	.	-	.
CCCCCCOC(=O)c1ccc(N)cc1	-	-	-	23µM
SMILES	SW480 rereplic	uPA surface inh	Giardia killer	MCF10A rerep
C=C1c2c(Cl)ccc(O)c2C(O)=C2C(=O)[C@@]3(O)C(O)=C(C(N)=O)C(=O)[C@@H](N(C)C)[C@@H]3[C@@H](O)[C@H]12	-	.	.	-
Cc1ccc(NC(=S)NNC(=O)CCn2cc(C)cn2)cc1	9.2µM	.	-	-
COc1ccccc1-c1nc2ccccc2nc1-c1ccccc1	-	-	-	?
Cc1ccc(S(=O)(=O)Nc2c(C)nc3nc[nH]n3c2=O)c(C)c1	-	-	-	-
O=C(O)C1CC=CC2CCN(C3CC3)C(=O)C21 (centres undefined)	.	.	-	.
Cc1ccc(/C=N/NC(=O)c2cc(-c3ccccc3)nc3ccccc23)o1	?	-	-	5.8µM
Cc1nc2ccccc2c(=O)n1NCc1cc(Br)cs1	?	-	-	23µM
C[C@@]12C(=O)Nc3ccccc3C(=O)N1[C@H]1c3cc(Br)ccc3OC[C@@H]1[C@@H]2c1ccccc1	?	?	-	3.3µM
Cc1ccc(C)c(S(=O)(=O)N2CCN(c3nc(-c4cccnc4)nc4ccccc34)CC2)c1	-	-	-	0.65µM
CC(=O)Nc1ccc(S(=O)(=O)NCCSCc2cccc(Cl)c2)cc1	-	-	-	-
Cc1c(C(=O)OCCOc2ccc(Br)cc2)sc(=S)n1C	-	-	-	-
Cc1ccc(NC(=O)CCC(=O)N/N=C/c2cccs2)cc1	9.2µM	-	-	-
CCOc1ccc2nc(NCCCNS(=O)(=O)c3ccccc3)c(C#N)cc2c1	7.3µM	-	-	2.9µM
CCCCNC(=O)CSc1nc2ccc(N3CCOCC3)cc2c(=O)n1CCc1ccccc1	-	-	-	-
Cc1c(NC2(C#N)CCCCC2)c(=O)n(-c2ccccc2)n1C	-	-	-	-
Cc1c(N(C)S(=O)(=O)c2ccc(Cl)c(C(=O)NCC(C)(C)N3CCOCC3)c2)c(=O)n(-c2ccccc2)n1C	-	-	-	-
Fc1cccc(Cl)c1CN1CCN(c2nc3ccccc3s2)CC1	-	-	-	16.4µM
CCOP(=O)(OCC)C(NC(=O)Nc1cccc(Cl)c1)C(N)=O (centres undefined)	1.5µM	-	-	-
Cc1cccc(C)c1NC(=S)NC(=O)CCc1ccccc1	3.3µM	-	-	?
COc1ccc(/C=C(\C#N)c2nc3ccc(C)cc3[nH]2)cc1Oc1ccc(C(F)(F)F)cc1[N+](=O)[O-]	?	-	-	23.1µM
COc1ccc(CN2C(=O)c3cccc4cccc(c34)C2=O)cc1	18.4µM	-	-	-
CN(C)CCCNc1oc(-c2ccccc2)nc1C#N	-	-	-	-
CC(CNC(=O)CN(C)CC(=O)Nc1ccccc1Br)c1ccccc1 (centres undefined)	-	-	-	-
Cc1ccc(S(=O)(=O)N2CCN(c3nc(-c4ncco4)nc4ccccc34)CC2)cc1	.	.	-	.
Nc1cc(C(=O)OCC(=O)Nc2cccc(S(=O)(=O)N3CCOCC3)c2)ccc1Cl	-	-	-	-
SMILES	SW480 rereplic	uPA surface inh	Giardia killer	MCF10A rerep
C(=C\c1nc(N2CCCCCC2)c2ccccc2n1)/c1ccccc1	?	-	-	21µM
Cc1ccc(Nc2nc(N)c(C#N)c(CC#N)c2C#N)cc1	?	-	-	21µM
CC(C)=CCOc1ccc(/C=C/C(=O)c2ccc(OCC=C(C)C)cc2OCC(=O)O)cc1	-	.	.	12µM
CCCCNC(=O)Cn1cnc([N+](=O)[O-])n1	7.3µM	-	-	-
COc1cccc(CSc2nc3ccccc3[nH]2)c1	-	8.9µM	-	-
COC(=O)c1ccc(Cn2c(O)c(N=NC(N)=S)c3ccccc32)o1	23µM	-	-	-
COc1ccccc1S(=O)(=O)Cc1ccc(C(=O)N2CCN(c3ccccc3)CC2)o1	-	-	-	-
CCc1cc(-c2nc(N)ncc2-c2ccc(Br)cc2)c(O)cc1OC	-	-	-	18µM
COc1cccc2c1C1COC3C4CC(C(=O)O)C(C(C2)N13)N4C (centres undefined)	?	-	-	2.6µM
CCc1nnc(NC(=O)c2ccccc2NC(=O)C2CCN(C(=O)c3ccco3)CC2)s1	.	.	-	.
C=C(C)COc1ccc(-c2ncncc2-c2ccc(Cl)cc2)c(O)c1	-	-	-	15µM
CC12CCC(/C(=N/O)C1=O)C2(C)C (centres undefined)	.	.	-	.
COc1ccc(/C=N/NC(=O)c2ccc(CN3C(=O)c4cccc5cccc3c45)cc2)cc1O	-	-	-	16µM
COc1cc2c(cc1OC)C(=O)N1[C@H]3c4cc(Cl)ccc4OC[C@@H]3[C@H](c3ccccc3)[C@]1(C)C(=O)N2	?	?	-	9.2µM
